The results in this text go back to PubChem BioAssay AID449728 (The Scripps Research Institute Molecular Screening Center, 2010).

What is called inhibition is the change of the read-out against control, counted positive when it falls.

Hit rate of the full screen: of about 330,000 compounds, about 900 (0.27%) were called active.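 How the source made its calls: active means inhibition above the campaign's mean inhibition across all tested compounds plus 3 SD (cut at about 9.9% in these data); inactive means the rest.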 This excerpt belongs to a sample that is enriched for actives.

This experiment can be described thus: bacterial viability reduction in E. coli – absorbance, OD600, counter-screen for AddAB inhibitor project, primary screen (AID 449728).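 Further: uninfected addAB+ strain grown without phage in ampicillin broth; 0% = DMSO wells and 100% = ciprofloxacin 0.95 µg/ml wells.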 The note with it: E. coli V3065 growth, 18 h, at 11.9 µM, hits give high values.
Regarding `Cc1ccc(NC(=O)C(C)OC(=O)Cc2c[nH]c3ccccc23)cc1S(=O)(=O)N1CCOCC1` (stereo unspecified), the inhibition is -2.87% (inactive).
In the case of `Oc1ccc2ccccc2c1N=Nc1nccs1`, the inhibition is 13.9% (active).
As for `CN1C(=O)c2ccc(C(=O)Nc3ccc(Br)cn3)cc2C1=O`, the figure is -2.73% (inactive).
As for `Cc1onc(NC(=O)c2ccc([N+](=O)[O-])o2)c1Br`, the figure is 6.74% (inactive); as for `C/C(CC(C)C)=N\Oc1nc(C)cc(C)n1`, 0.81% (inactive); as for `CC(C)[C@@H]1COC(c2cccc(C3=N[C@H](C(C)C)CO3)c2)=N1`, -0.25% (inactive).
For `C/C(=C/C(=O)N1CCN(C)CC1)C(=O)O`, the inhibition was 0.17% (inactive).
The result for `COc1ccc(CCNC(=O)/C(C#N)=C2\N=C(NC(=O)c3cccs3)c3ccccc32)cc1` reads -0.34% (inactive); that for `COc1cc(NC(=S)NCc2ccco2)c(OC)cc1Cl`, -0.7% (inactive).
In the case of `CC1CC(C)CN(CCOc2cccc3ccccc23)C1` (stereo unspecified), the inhibition is 0.17% (inactive).
The result for `CC(C)(C)N(Cc1ccccc1)C(=O)c1ccncc1` reads -2.63% (inactive); that for `O=C(CSc1ccc(-c2ccccc2)nn1)NCC1CCCO1` (stereo unspecified), 0.59% (inactive); that for `Cc1cccc(NC(=O)Cn2cc(C(=O)c3ccco3)c3ccccc32)c1`, 16.6% (active).
On to `CC[C@H](C)[C@@H](C(=O)N1CCNCC1)n1cc([C@@H](N)Cc2ccc(O)cc2)nn1`, for which the inhibition is -1.2% (inactive).
As for `O=C(CC(O)(C(F)(F)F)C(F)(F)F)Nc1ccc(Cl)c(Cl)c1`, the figure is 17.7% (active); as for `COc1cc(Cl)c(C)cc1NC(=O)COC(=O)c1cc(SC)ccc1Cl`, -0.93% (inactive).
For the compound `C#CCSc1nnc(-c2sc3ccccc3c2Cl)o1`, the inhibition is 2.18% (inactive).
As for `CSc1cc(C)[nH]c(=O)n1`, the figure is -2.18% (inactive); as for `COc1ccc(C)cc1N(CC(=O)NC(C)c1ccccc1)S(C)(=O)=O` (stereo unspecified), 0.84% (inactive); as for `Cc1occc1C(=O)NC1CCCN(Cc2ccc(CC(C)C)cc2)C1` (stereo unspecified), -0.68% (inactive).
The result for `CCCS(=O)(=O)Nc1ccc(-c2cn3c(n2)SCC3)cc1` reads 2.36% (inactive); that for `O=C(CNCCO)NC12CC3CC(CC(C3)C1)C2`, -2.56% (inactive).
As to `O=C1c2ccccc2NC(c2ccc(-c3cccc(Cl)c3)o2)N1O` (stereo unspecified), the inhibition was 19.2% (active).
The result for `O=C(COC(=O)c1c(Cl)cccc1Cl)Nc1cccc(S(=O)(=O)NC2=NCCCCC2)c1` reads -2.98% (inactive); that for `O=C(CSc1ccccn1)N1CCN(S(=O)(=O)c2ccc(Cl)cc2)CC1`, -1.3% (inactive); that for `CCC1OC(c2ccc([N+](=O)[O-])cc2)=Nc2ccccc21` (stereo unspecified), -1.44% (inactive).
